Screens deposited in PubChem BioAssay by National Center for Advancing Translational Sciences (NCATS).
Hits are enriched below; roughly 0.7% of the tested compounds scored in any of these assays.
GLS inhibitor = inhibitors of human glutaminase (GLS); 410,000 tested, 0.21% active; AID 624170; O94925; Potency, µM (highest dose often 45.5 µM), for inactives: at the top dose activity change, negative = inhibition, most hits filed as inhibitors; GLS enzymatic activity, qHTS titration; further: on the % scale 0 is the no-effect control and ±100 the full control effect
Target sequence (O94925 whole entry, looked up): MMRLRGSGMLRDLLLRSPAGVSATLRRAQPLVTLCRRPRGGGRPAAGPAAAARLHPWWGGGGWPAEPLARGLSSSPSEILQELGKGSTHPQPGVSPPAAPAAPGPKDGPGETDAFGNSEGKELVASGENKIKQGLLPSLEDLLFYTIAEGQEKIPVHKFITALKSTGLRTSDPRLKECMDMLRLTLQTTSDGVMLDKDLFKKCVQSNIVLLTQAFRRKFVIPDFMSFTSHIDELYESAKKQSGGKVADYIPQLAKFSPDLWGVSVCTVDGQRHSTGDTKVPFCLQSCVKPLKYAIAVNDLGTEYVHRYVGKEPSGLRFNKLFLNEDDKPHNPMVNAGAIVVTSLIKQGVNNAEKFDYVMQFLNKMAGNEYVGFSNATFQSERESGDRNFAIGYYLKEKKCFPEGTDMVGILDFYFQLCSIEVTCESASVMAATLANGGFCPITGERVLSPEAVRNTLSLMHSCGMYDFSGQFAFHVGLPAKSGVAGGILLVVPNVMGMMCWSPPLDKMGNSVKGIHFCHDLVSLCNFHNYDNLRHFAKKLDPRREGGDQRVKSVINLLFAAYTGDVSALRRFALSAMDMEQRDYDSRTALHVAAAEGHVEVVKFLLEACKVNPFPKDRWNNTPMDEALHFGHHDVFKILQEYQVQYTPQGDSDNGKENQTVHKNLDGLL
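hKGA in 45 mM KH2PO4 pH 8.2, 0.02% Tween-20 with pin-transferred compounds; 1 mM L-glutamine (stock) plus glutamate oxidase/HRP/Amplex Red coupling added. Fluorescence read initially and after 30 min at RT.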
Vif-APOBEC3F blk = Vif-A3F binding inhibition; HeLa A3F-eYFP + Vif (tagged APOBEC3F with the HIV-1 protein that degrades it), YFP fluorescence increase; Potency, µM (doses to about 46.1 µM), for inactives: at the top dose activity, negative = active; 390,000 tested, 0.2% active; further: % of control where 0% means no effect; nearly all actives have a fitted effect of over 65% in size
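Fluorescence increase (Ex 488/Em 500-530) after overnight compound treatment at 37 deg C flags inhibition of Vif-driven A3F-eYFP loss in stable HeLa A3F-eYFP/Vif cells seeded overnight beforehand.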
Vif-A3G inh = blocks the Vif interaction with human APOBEC3G | Q9HC16 | HeLa A3G-eYFP + Vif (tagged APOBEC3G with the HIV-1 protein that degrades it), YFP fluorescence, overnight | Potency, µM (series often up to 46.1 µM), for inactives: at the highest dose activity, negative = active, usual class: inhibitors | 410,000 tested, 0.076% active | AID 602310; further: on the % scale 0 is the no-effect control and ±100 the full control effect; nearly all actives have a fitted effect of over 60% in size
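Read-out is eYFP fluorescence (Ex 488/Em 500-530) from Vif-expressing HeLa A3G-eYFP cells; more signal means A3G escaped Vif-mediated degradation. Cells plated overnight, compound pinned in, incubated overnight at 37 deg C.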
PINK1 expr mod = modulators of PINK1 expression | PINK1 immunofluorescence, high-content cytometry, 24 h | Potency, µM (doses to about 76.6 µM), without a hit: at the highest dose activation (PINK1 increase), hits mostly activators | 410,000 tested, 0.2% active; active means well fitted activation curve with a large enough effect; inconclusive means small, poorly fitted or top-dose-only effect; cell line not stated here; further: % of control where 0% means no effect; nearly all actives have a fitted effect of over 65% in size
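Compound titrations (5 concentrations, 24 h) on a stable cell line; DMSO and CCCP controls. Endpoint: fixed-cell PINK1 immunofluorescence with mitochondrial, cell and nuclear markers, scanned by microplate cytometer.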
Epigenetic reg = derepresses silenced GFP reporter in murine cells; murine LDR cells, GFP reporter derepression, 30 h; Potency, µM (doses to about 53.9 µM), for the others: at the highest dose GFP activation, usual class: activators; 280,000 tested, 0.2% active; AID 1865; further: % of control where 0% means no effect; nearly all actives have a fitted effect of over 60% in size
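Derepression of a silenced CMV-GFP reporter in murine LDR cells is scored by enumerating GFP-positive cells with a laser-scanning microplate cytometer after 30 hours of treatment at 37 C.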
* marks the source's active call; other numbers are inactive results; i = inactive; u = inconclusive; x = no result shown; ! = not active in a repeat; [ ] = another dose, or the depositor's remark. Unless noted, the call rests on the fitted dose curve; in most records, active means well fitted curve in the direction sought with a large enough effect; inconclusive means small, poorly fitted or top-dose-only effect, or another doubt; inactive means no such curve, though single readings can be large; an effect the other way counts as inactive or inconclusive. Potency means the concentration at half of the fitted maximal effect.

SMILES	GLS inhibitor	Vif-APOBEC3F blk	Vif-A3G inh	PINK1 expr mod	Epigenetic reg
Cc1cc(/C=C2\NC(=S)N(C)C2=O)ccc1N1CCCC1	10%	u	6.3µM*	u	u
O=C(O)C1Nc2c(Cl)cc(Cl)cc2C2C=CCC12 (stereo not drawn)	7.9µM*	-2%	1%	-1%	x
COc1ccc(CN2CCOc3ccc(C(O)c4cccnc4)cc3C2)cc1O (stereo not drawn)	x	x	x	1%	x
Cc1c2ccccc2nc2c(F)c(NCCO)c(F)c(F)c12	-21%	u	u	-3%	-1%
CC(NC(=O)c1ccco1)c1nnc2n1CCN(Cc1ccc(Cl)cc1)CC2 (stereo not drawn)	x	x	x	0%	x
COc1ccc(CN2CCOc3c(cc(-c4cccc(OC)n4)cc3OC)C2)c(O)c1	x	x	x	2%	x
COc1ccc(/C=C/C(=O)NCC2Cc3cc(Cl)cc(-c4ncccn4)c3O2)cc1 (stereo not drawn)	x	x	x	1%	x
Cc1cnc(-n2ncc(C(=O)N(C)CC3COCCO3)c2C2CC2)nc1-c1cccs1 (stereo not drawn)	x	x	x	0%	x
Cc1ccc(-n2nc3c(N4CCCC(C(=O)NCc5ccccc5C)C4)nnc(C)c3c2C)cc1 (stereo not drawn)	-7%	13µM*	-9%	3%	-2%
Cn1cccc1/C=C1\CC(C(C)(C)C)C/C(=C\c2cccn2C)C1=O (stereo not drawn)	10%	u	7.9µM*	u	2.8µM*
O=C(O)c1cccc2cccc(-c3c4ccc(=O)c(O)c-4oc4c(O)c(O)ccc34)c12	1.8µM*	5%	0%	0%	x
CSc1nc(SCC(=O)NCc2ccco2)c2c3c(sc2n1)COC(C)(C)C3	-2%	-7%	u	13µM*	-5%
O=C(O)C1=CCC=CC1C(=O)O (stereo not drawn)	11µM*	-4%	1%	3%	x
CCOc1cc(/C=C/C(=O)c2ccc(OC)c(CN3CCOCC3)c2)cc(Br)c1O	4%	25µM*	u	0%	x
CC[C@]1(O)C[C@H]2CN(CCC3=c4ccccc4=N[C]3[C@@](C(=O)OC)(c3cc4c(cc3OC)N(C)[C@H]3[C@@](O)(C(N)=O)[C@H](O)[C@]5(CC)C=CCN6CC[C@]43[C@@H]65)C2)C1	15%	x	x	x	x
O=C(N/N=C/c1cn(-c2cccs2)nc1-c1ccccc1)c1ccccc1O	5%	-13%	-4%	28µM*	-3%
O=C(NCc1ccco1)c1ccc2c(c1)OCCO2	7%	-11%	-4%	0%	x
O=C(c1n[nH]c2c1CCCC2)N1CCOc2ccc(C(O)C(c3ccccc3)c3ccccc3)cc2C1 (stereo not drawn)	x	x	x	0%	x
CCOc1ccc2c(c1)/C(=C(\C(Cl)=C(Cl)Cl)[N+](=O)[O-])N2	2%	u	u	0%	0%
CCSc1nnc(NC(=O)Nc2cccc(C)c2)s1	-3%	4%	-4%	13µM*	2%
Cc1c(C(=O)N2CCCCCC2)sc2ncnc(NCC3CCCO3)c12 (stereo not drawn)	x	x	x	-1%	x
CC(=O)c1ccc(N2CCN(C(=O)C3CCC3)CC2)cc1	5%	-15%	-3%	5%[38.3 µM]	0%
CCc1ccc(NC(=O)Cn2c(=O)c(CNc3ccccc3)cc3cc(OC)c(OC)cc32)cc1	16µM*	-11%	-4%	1%	10%
CC(CSC(=O)c1ccccc1)C(=O)N1CC(Sc2ccccc2)CC1C(=O)O (stereo not drawn)	3%	x	x	x	x
CCOc1ccc2nc(N3CCCC3C(=O)N3CCC(c4nc5ccccc5o4)CC3)nc(C)c2c1 (stereo not drawn)	x	x	x	1%	x
SMILES	GLS inhibitor	Vif-APOBEC3F blk	Vif-A3G inh	PINK1 expr mod	Epigenetic reg
COc1cc(/C=C2\SC(N)=NC2=O)cc(Cl)c1O	42%	11µM*	-18%	4%	x
O=C1NC(=S)S/C1=C\c1ccc(SCc2ccccc2)o1	u	-16%	-22%	u	0%
COc1ccccc1CNC(=O)c1ccc(Nc2nc3ccccc3n3nnnc23)cc1	0%	22µM*	-28%	u	u
Nc1cccc2c(O)cc(S(=O)(=O)O)cc12	2.8µM*	-10%	4%	0%	x
COc1ccc(OC)c(/C=C/c2nc3ccccc3[nH]c2=O)c1	6%	22µM*	u	16%	x
Oc1ccc(/C=N/n2c(-c3ccccc3)n[nH]c2=S)cc1	16µM*	-26%	-7%	-1%	x
Cc1occc1-c1nnc(SCC(=O)Nc2nc(C(C)(C)C)cs2)o1	-10%	-2%	-4%	14µM*	2%
NC(=O)COc1ccc(Nc2nnc(-c3ccc(O)cc3)c3ccccc23)cc1	7.9µM*	-2%	-2%	3%	0%
O=[N+]([O-])c1cc(C(F)(F)F)ccc1NCCc1c[nH]c2ccc(O)cc12	15%	-8%	0%	11µM*	-1%
C=CCOc1ccc2cccc(/C=N/NC(=O)c3cc4cc([N+](=O)[O-])ccc4s3)c2c1	-1%	u	3%	20µM*	u
Cc1ccc(C(=O)O)cc1Nc1nc2ccccc2n2nnnc12	3%	11µM*	-23%	2%	0%
CCC(C)[C@H](NC(=O)[C@@H]1Cc2c([nH]c3ccccc23)C2c3ccccc3C(=O)N21)C(=O)N1CCC[C@@H]1C(=O)O (stereo partly drawn)	u	0%	-2%	0%	x
OC1(c2cccnc2)CCN(Cc2ccc3c(c2)CN(Cc2ccsc2)CCO3)CC1	x	x	x	0%	x
Cc1cnc(-n2ncc(C(=O)NCCc3ccccn3)c2C)nc1-c1ccc(F)cc1	x	x	x	-1%	x
COc1ccc(Cn2c3ccc(OC)cc3c3nc4ccccc4nc32)cc1	3%	u	-5%	u	u
CC(C)(C)C1C=C(Sc2ccccc2)C(=O)O1 (stereo not drawn)	-3%	-15%	-1%	16µM*	2%
Cc1cc(CNC(=O)c2cnn(-c3ncc4c(n3)-c3ccccc3CC4)c2C2CC2)on1	x	x	x	2%	x
CCCN1C(=O)/C(=C/c2ccc(N3CCOCC3)cc2)NC1=S	4%	u	u	10%	1%
O=C(Nc1ccc(C(=O)O)cc1)Nc1ccc([N+](=O)[O-])cc1	1%	-7%	1%	1%	x
CCOC(=O)c1sc(=NC(=O)c2c(F)cccc2F)n(C)c1C	18µM*	-7%	1%	1%	x
COc1cccc(CN2CCC3(CCC(CNC(=O)c4ccco4)O3)CC2)c1OC (stereo not drawn)	x	x	x	-1%	x
COc1ccc(NC(=O)c2cccc3c(Br)cccc23)cc1	-8%	-4%	-6%	11%	x
CC(C)=CCC/C(C)=C\CC/C(C)=C\CC/C(C)=C\CC1=C(C)C(=O)c2ccccc2C1=O	-12%	x	x	x	x
